The record followed here is PubChem BioAssay.

The structures appear in SMILES notation. Active and inactive are the calls of the source. Unless noted, the rule behind the calls is not given here.

For assay [1], the system named is Wnt5a (protein binding on small-molecule microarray). As to the kind of experiment: Wnt5a binders on small-molecule microarray, primary screen, biophysical, 635/667 nm fluorescence (AID 1142).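 Note: fluorescence read at 667 nm with signal to noise per printed feature.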 The following applies: 635 nm fluorescence, higher = more signal.
Assay [2] is described as follows: cell viability in Huh7 cells, primary screen, cytotoxicity control for HCV replication inhibitor project, CellTiter-Glo luminescence, basal, 48 h (AID 1143).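 Note: Huh7 hepatoma cells carrying a hepatitis C replication reporter with no stimulus; test concentration not given here.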 The settings on record: Huh7 HCV replicon, higher = more signal, called active from +8 up or from −8 down.
Assay [3] in a line: P. aeruginosa biofilm formation inhibitors, primary screen, PAO1 strain, BacTiter-Glo luminescence, LB-PBS (AID 1144). The following applies: 12 h, higher = more signal.
The nature of assay [4]: CREB reporter modulators without forskolin, primary screen, cell-based, PC12, CRE-LacZ reporter, unstimulated (AID 1145). The following applies: no forskolin, luminescence, 4.5 h, higher = more signal, called active from +8 up or from −8 down.
Assay [5] in a line: CREB reporter modulators under forskolin, primary screen, cell-based, PC12, CRE-LacZ reporter, forskolin-stimulated (AID 1146).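 Note: PC12 cells with 6xCRE LacZ reporter stimulated by forskolin 10 µM; beta-galactosidase reporter signal reflecting CREB driven transcription.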 The settings on record: luminescence, 4.5 h, higher = more signal, called active from +8 up or from −8 down.
The target of assay [6] is Streptavidin (Streptomyces avidinii) (UniProt P22629). As to the kind of experiment: streptavidin binders on small-molecule microarray, primary screen, artefact control for SMM compound annotation, biophysical, 635/667 nm fluorescence (AID 1147).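 Note: signal reflects streptavidin binding to arrayed compounds as a control protein.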 The settings on record: streptavidin binding, higher = more signal.
Chain of Streptavidin (Streptomyces avidinii) (P22629 whole entry, looked up): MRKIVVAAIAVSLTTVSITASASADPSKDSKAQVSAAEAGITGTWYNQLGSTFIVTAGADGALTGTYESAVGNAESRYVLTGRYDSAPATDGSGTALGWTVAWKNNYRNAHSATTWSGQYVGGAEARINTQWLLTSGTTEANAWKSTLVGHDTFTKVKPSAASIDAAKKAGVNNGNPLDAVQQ
Assay [7] is described as follows: small-molecule binders of probe aInhba, primary screen, biochemical, small-molecule microarray, 635/667 nm fluorescence (AID 1148).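 Note: score merges 667nm spot fluorescence with signal-to-noise for antibody binding to printed compounds.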 The following applies: higher = more signal.
Assay [8] deals with Torsin-1A (Homo sapiens) (UniProt O14656). As to the kind of experiment: torsin A binders from cell lysate, primary screen, small-molecule microarray, wild-type, 635/667 nm (AID 1149). The settings on record: COS7 hTOR1A-WT lysate, 635 nm fluorescence, higher = more signal.
Chain of Torsin-1A (Homo sapiens) (O14656 whole entry, looked up): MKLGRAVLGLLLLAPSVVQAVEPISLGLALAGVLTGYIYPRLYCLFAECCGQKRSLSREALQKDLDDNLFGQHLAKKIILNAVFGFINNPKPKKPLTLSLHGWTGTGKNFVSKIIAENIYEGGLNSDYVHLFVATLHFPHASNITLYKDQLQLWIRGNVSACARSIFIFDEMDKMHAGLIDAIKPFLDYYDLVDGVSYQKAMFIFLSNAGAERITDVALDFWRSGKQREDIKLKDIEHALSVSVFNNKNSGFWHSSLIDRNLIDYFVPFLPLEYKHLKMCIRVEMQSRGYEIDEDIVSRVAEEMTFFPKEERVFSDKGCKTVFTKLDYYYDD
The target is the same in assay [9]. As to the kind of experiment: small-molecule binders of mutant TOR1A in lysate, primary screen, cell lysate, small-molecule microarray, COS7 lysate, 635/667 nm fluorescence (AID 1150).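 Note: score pools 667 nm emission and signal to noise measuring lysate protein binding.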 The settings on record: COS7 hTOR1A mutant lysate, 635 nm fluorescence, higher = more signal.
Assay [10] relates to Sonic hedgehog protein (Shh). As to the kind of experiment: small-molecule binders of Shh protein, primary screen, biochemical, small-molecule microarray, 635/667 nm fluorescence (AID 1151).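 Note: Shh protein binding to compounds spotted on small-molecule microarray slides; score combines spot fluorescence intensity with signal-to-noise across triplicate slides.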 The settings on record: small-molecule microarray binding, 635 nm fluorescence; higher = more signal.
Assay [11] is described as follows: E. coli DRC41 culture turbidity changes, primary screen, E. coli filamentation inducer project, strain DRC41, OD650, 48 h (AID 1152).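 Note: E. coli MC1000 strain DRC41 lacking acrAB efflux pump and sulA.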 The settings on record: E. coli DRC41 (acrAB sulA), higher = more signal, called active from +8 up or from −8 down.
The nature of assay [12]: small-molecule binders of probe aLefty1, primary screen, biochemical, small-molecule microarray, 635/667 nm fluorescence (AID 1153).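 Note: score merges spot fluorescence with signal-to-noise ratio from the scanned slide images.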 The following applies: higher = more signal.
Assay [13] in a line: PSAC antagonists in infected red cells, primary screen, cell-based, P. falciparum Indochina, OD700, 1 h (AID 1154). The settings on record: P. falciparum Indochina infected RBC osmotic lysis, higher = more signal, called active from +8 up or from −8 down.
A short description of assay [14]: PSAC antagonists in infected red cells, primary screen, cell-based, P. falciparum Indochina, OD700, 2 h (AID 1155).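 Note: lysis reports solute entry through the parasite surface anion channel PSAC; channel blockers reduce lysis of infected cells.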 The settings on record: P. falciparum Indochina infected erythrocytes, osmotic lysis OD700; higher = more signal, called active from +8 up or from −8 down.
Assay [15] in a line: osmotic lysis modulators in infected erythrocytes, primary screen, PSAC antagonist project, cell-based, P. falciparum Indochina, OD700, 3 h (AID 1156). The settings on record: higher = more signal, called active from +8 up or from −8 down.
Assay [16] is described as follows: PSAC antagonists in infected red cells, primary screen, cell-based, P. falciparum Indochina, OD700, 18 h (AID 1157). The following applies: P. falciparum Indochina infected erythrocytes, osmotic lysis OD700, 18 h; higher = more signal, called active from +8 up or from −8 down.
The nature of assay [17]: modulators of S6 phosphorylation in cells, primary screen, cell-based, A549, cytoblot, luminescence, serum-stimulated (AID 1158).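 Note: serum-stimulated A549 lung adenocarcinoma cells; signal is phosphorylated S6 detected by cytoblot immunostaining with HRP secondary.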 The following applies: A549 phospho-S6 cytoblot, 5 h, higher = more signal.
Assay [18] has as its target NADPH oxidase 2 (Homo sapiens) (UniProt P04839). As to the kind of experiment: NOX2-dependent H2O2 signal modulators, primary screen, NOX inhibitor project, cell-based, HEK293-NOX2, PMA-stimulated, Amplex Red fluorescence (AID 1159). Note: test concentration not given here. The following applies: 45 min, higher = more signal, called active from +8 up or from −8 down.
Assay [19] addresses NADPH oxidase 4 (Homo sapiens) (UniProt Q9NPH5). As to the kind of experiment: NOX4-dependent H2O2 signal modulators, primary screen, NOX inhibitor project, cell-based, HEK293-NOX4, tetracycline-induced, Amplex Red fluorescence (AID 1160). The following applies: 45 min, higher = more signal, called active from +8 up or from −8 down.
For assay [20], the target named is NADPH oxidase 5 (Homo sapiens) (UniProt Q96PH1). As to the kind of experiment: NOX5-dependent H2O2 signal modulators, primary screen, NOX inhibitor project, cell-based, HEK293-NOX5, Amplex Red fluorescence (AID 1161). The settings on record: HEK293-NOX5, ionomycin, 45 min, higher = more signal.
Chain of NADPH oxidase 5 (Homo sapiens) (Q96PH1 whole entry, looked up): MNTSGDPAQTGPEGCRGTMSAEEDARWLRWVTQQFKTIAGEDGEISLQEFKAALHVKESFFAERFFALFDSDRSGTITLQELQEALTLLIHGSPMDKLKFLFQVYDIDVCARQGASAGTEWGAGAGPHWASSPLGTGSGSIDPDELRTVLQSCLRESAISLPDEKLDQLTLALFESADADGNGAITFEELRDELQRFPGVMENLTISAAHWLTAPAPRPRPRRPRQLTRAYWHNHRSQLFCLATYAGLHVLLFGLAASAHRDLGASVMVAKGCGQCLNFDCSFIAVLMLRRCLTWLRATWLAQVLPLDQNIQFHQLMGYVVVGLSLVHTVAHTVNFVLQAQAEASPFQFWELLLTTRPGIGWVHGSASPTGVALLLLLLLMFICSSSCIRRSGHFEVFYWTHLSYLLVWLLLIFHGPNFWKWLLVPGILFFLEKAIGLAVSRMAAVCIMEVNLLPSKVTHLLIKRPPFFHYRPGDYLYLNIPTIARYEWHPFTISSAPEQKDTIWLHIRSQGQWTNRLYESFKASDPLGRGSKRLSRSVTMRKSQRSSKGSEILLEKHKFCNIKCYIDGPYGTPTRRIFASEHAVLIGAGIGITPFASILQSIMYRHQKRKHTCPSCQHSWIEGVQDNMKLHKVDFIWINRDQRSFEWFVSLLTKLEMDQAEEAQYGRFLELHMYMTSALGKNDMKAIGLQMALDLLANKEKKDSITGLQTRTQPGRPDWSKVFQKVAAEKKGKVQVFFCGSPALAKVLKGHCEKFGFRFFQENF

Chain of NADPH oxidase 2 (Homo sapiens) (P04839 whole entry, looked up): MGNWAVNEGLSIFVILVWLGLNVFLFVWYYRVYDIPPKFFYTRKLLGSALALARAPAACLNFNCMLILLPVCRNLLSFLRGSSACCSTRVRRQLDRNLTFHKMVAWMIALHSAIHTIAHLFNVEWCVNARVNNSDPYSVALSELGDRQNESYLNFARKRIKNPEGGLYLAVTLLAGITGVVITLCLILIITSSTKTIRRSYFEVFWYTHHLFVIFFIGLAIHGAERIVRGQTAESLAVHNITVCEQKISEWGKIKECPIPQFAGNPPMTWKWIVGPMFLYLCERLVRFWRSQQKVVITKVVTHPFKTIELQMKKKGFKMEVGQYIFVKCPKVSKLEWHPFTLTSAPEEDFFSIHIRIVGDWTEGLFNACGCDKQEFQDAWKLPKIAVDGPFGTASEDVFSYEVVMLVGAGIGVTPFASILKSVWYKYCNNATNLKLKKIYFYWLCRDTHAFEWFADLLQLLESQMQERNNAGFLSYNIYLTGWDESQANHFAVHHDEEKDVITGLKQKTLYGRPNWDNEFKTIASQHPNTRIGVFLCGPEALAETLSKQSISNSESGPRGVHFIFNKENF
Chain of NADPH oxidase 4 (Homo sapiens) (Q9NPH5 whole entry, looked up): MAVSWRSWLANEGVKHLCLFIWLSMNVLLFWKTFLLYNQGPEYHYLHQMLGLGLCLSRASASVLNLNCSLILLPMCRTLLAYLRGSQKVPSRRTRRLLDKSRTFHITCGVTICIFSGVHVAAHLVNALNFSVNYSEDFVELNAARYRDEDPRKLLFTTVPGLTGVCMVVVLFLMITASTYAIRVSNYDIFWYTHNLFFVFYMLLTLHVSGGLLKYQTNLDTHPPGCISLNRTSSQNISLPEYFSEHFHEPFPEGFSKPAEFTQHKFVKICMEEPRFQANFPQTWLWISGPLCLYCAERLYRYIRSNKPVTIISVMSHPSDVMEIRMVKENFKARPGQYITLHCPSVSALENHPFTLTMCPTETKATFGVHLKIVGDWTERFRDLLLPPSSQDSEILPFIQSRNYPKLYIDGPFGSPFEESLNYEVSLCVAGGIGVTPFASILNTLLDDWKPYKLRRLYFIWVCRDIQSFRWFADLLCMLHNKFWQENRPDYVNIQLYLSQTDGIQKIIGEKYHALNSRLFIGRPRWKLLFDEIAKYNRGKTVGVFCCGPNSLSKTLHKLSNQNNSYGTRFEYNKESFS

In the case of `O=C(CS)NCCCCCNC(=O)[C@@H]1C[C@@H]2C(=O)N[C@@H](Cc3ccccc3)C(=O)N2[C@@H]1c1cccc(OCCO)c1`, the composite z-score in assay [1] is 0.409; in assay [6], -0.0307; in assay [7] it was -0.787; with Torsin-1A (Homo sapiens) [8], 0.7; in the assay with Torsin-1A (Homo sapiens) [9], 1.31; in assay [10], 1.49. Further, the composite z-score in assay [12] was -1.01. Further, the z-score in [2] is -0.497 (inactive); in assay [3], -0.042 (inactive); in assay [4], 0.7 (inactive); in [5] it was 0.432 (inactive); in assay [11], -0.145 (inactive); in assay [13], 2.5 (inactive). Moreover, the z-score in [14] is 0.148 (inactive); in assay [15], -0.395 (inactive); in [16], -0.0429 (inactive); in assay [17] it was -0.16; in assay [18], 1.73 (inactive); in [19], 0.924 (inactive). In assay [20], this molecule registered a z-score of 0.226.
Turning to `COc1cccc(/C=C(\C#N)C(=O)Nc2c(C)n(C)n(-c3ccccc3)c2=O)c1`, the composite z-score is 0.152 in [1]; 0.841 in [6]; -0.206 in assay [7]; 0.217 with Torsin-1A (Homo sapiens) [8]; 0.285 in the assay with Torsin-1A (Homo sapiens) [9]; 0.241 in [10]. The molecule also came in with a composite z-score in assay [12] of -0.168. Besides, the z-score was -2.45 (inactive) in [2]; -1.47 (inactive) in [3]; -0.788 (inactive) in assay [4]; -0.821 (inactive) in [5]; 1.42 (inactive) in assay [11]; 2.13 (inactive) in [13]. For the same molecule, the z-score is -0.901 (inactive) in assay [14]; 0.381 (inactive) in assay [15]; -0.924 (inactive) in assay [16]; 1.06 in assay [17]; -0.355 (inactive) in assay [18]; 0.139 (inactive) in assay [19]. In [20], this molecule returned a z-score of 0.595.
Regarding `C=C(C)C1CCC(C(O)C2C=CC3C(=O)N(C)C(=O)C3N2Nc2cc(OC)c(OC)c(OC)c2)CC1` (stereo not given), the composite z-score in assay [1] is 0.109; in [6], 0.889; in assay [7], 0.222; with Torsin-1A (Homo sapiens) [8] it was -0.0834; with Torsin-1A (Homo sapiens) [9], 0.44; in [10] it was 1.11. The composite z-score in assay [12] was 0.361. The z-score in assay [2] was 0.454 (inactive); in [3] it was 0.253 (inactive); in assay [4], 0.243 (inactive); in assay [5], 0.516 (inactive); in assay [11], -1.67 (inactive); in [13] it was 0.541 (inactive). The z-score is 0.61 (inactive) in [14]; -0.256 (inactive) in [15]; 0.901 (inactive) in assay [16]; -0.681 in assay [17]; -1.86 (inactive) in assay [18]; -2.78 (inactive) in assay [19]. Moreover, the z-score in assay [20] was -2.92.
Consider `C=CCOC(=O)[C@H]1[C@@H]2C(=O)O[C@@H](c3ccccc3)[C@@H](c3ccccc3)N2[C@@H](c2ccc(OCCOC(=O)[C@H]3C[C@H]4C(=O)N[C@@H](CCCCNC(C)=O)C(=O)N4[C@H]3c3cccc(OCCO)c3)cc2)[C@]12C(=O)Nc1ccc(I)cc12`, for which the composite z-score is 1.28 in assay [1]; 0.0123 in assay [6]; -0.431 in assay [7]; 0.96 in the assay with Torsin-1A (Homo sapiens) [8]; 0.763 with Torsin-1A (Homo sapiens) [9]; 2.46 in assay [10]. Further, in [12], the composite z-score is -0.625. For the same molecule, the z-score is -2.16 (inactive) in assay [2]; 0.437 (inactive) in [3]; 0.557 (inactive) in [4]; 0.133 (inactive) in assay [5]; 0.831 (inactive) in assay [11]; 1.81 (inactive) in assay [13]. Moreover, the z-score in assay [14] is -0.285 (inactive); in [15] it was 1.31 (inactive); in [16], -1.61 (inactive); in assay [17], 0.112; in assay [18], -0.224 (inactive); in [19], 0.68 (inactive). In addition, the z-score in [20] is -0.174.
Turning to `COCCOC(=O)N1C(=O)[C@@]2(c3cc(C#CC4(O)CCCCCC4)ccc31)[C@H](C(=O)N1CCN(c3ncccn3)CC1)[C@H]1C(=O)O[C@H](c3ccccc3)[C@H](c3ccccc3)N1[C@@H]2c1ccccc1OCCO`, the composite z-score is 0.329 in assay [1]; 0.0715 in assay [6]; 0.258 in [7]; 0.835 with Torsin-1A (Homo sapiens) [8]; 0.577 in the assay with Torsin-1A (Homo sapiens) [9]; 1.52 in assay [10]. In assay [12], the composite z-score amounted to 0.487. For the same molecule, the z-score in assay [2] was -2.56 (inactive); in assay [3], 0.884 (inactive); in assay [4], 0.204 (inactive); in [5] it was 1.22 (inactive); in assay [11], -0.53 (inactive); in assay [13], 1.57 (inactive). For the same molecule, the z-score in [14] is 0.276 (inactive); in assay [15], 0.547 (inactive); in assay [16], 0.384 (inactive); in assay [17], -0.21; in assay [18] it was 1.82 (inactive); in assay [19], -0.726 (inactive). The z-score in assay [20] turned out to be 1.31.
